Screening data from PubChem BioAssay.
Hits are enriched below; roughly 1.6% of the tested compounds scored in any of these assays.
KCNQ2 block = KCNQ2 (rat) channel inhibition; B-score at 10 µM; CHO-K1 KCNQ2, FluxOR thallium flux, 20 min; stronger effect = lower value; 310,000 tested, 1.1% active; O88943;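 active = fluorescence ratio B-score at most minus 3 library SDs, with starting brightness B-score within 2 library SDs, cut at about -5.5 in these data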
KCNQ2 pot = potentiators of rat KCNQ2 potassium channel; CHO-K1 KCNQ2, FluxOR thallium flux fluorescence; stronger effect = higher value; B-score at 10 µM; AID 2239; 310,000 tested, 0.54% active;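 active = fluorescence ratio B-score at least 3 SD of library B-scores, with initial fluorescence B-score within 3 of them, cut at about 5.3 in these data; same plate scores as AID 2156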;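 note: B-score of peak minus minimum over baseline fluorescence ratio after K+ and Tl+ stimulus; positive B-score means potentiation of KCNQ2 with more thallium influx and brighter signal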
KCNQ2 inh conf = confirmation of rat KCNQ2 potassium channel inhibitors; KCNQ2-expressing cells, thallium flux, inhibition; stronger effect = lower value; 1,000 tested, 57% active; activity change, negative = inhibition, % at 10 µM; shares compounds with KCNQ2 block
KCNQ1 spec = KCNQ2 inhibitor that also affects human KCNQ1 channel; shares compounds with KCNQ2 block; KCNQ1-expressing cells, FluxOR thallium flux fluorescence; stronger effect = lower value; activity change, negative = inhibition, % at 10 µM; 1,000 tested, 15% active; AID 493026;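 active = activity change at least 3 SD of negative controls below their mean in both duplicate wells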;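 note: CHO cells stably transfected with KCNQ1 and depolarized by potassium stimulus; peak minus minimum fluorescence over baseline after thallium addition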
Target sequence (P51787 whole entry, looked up): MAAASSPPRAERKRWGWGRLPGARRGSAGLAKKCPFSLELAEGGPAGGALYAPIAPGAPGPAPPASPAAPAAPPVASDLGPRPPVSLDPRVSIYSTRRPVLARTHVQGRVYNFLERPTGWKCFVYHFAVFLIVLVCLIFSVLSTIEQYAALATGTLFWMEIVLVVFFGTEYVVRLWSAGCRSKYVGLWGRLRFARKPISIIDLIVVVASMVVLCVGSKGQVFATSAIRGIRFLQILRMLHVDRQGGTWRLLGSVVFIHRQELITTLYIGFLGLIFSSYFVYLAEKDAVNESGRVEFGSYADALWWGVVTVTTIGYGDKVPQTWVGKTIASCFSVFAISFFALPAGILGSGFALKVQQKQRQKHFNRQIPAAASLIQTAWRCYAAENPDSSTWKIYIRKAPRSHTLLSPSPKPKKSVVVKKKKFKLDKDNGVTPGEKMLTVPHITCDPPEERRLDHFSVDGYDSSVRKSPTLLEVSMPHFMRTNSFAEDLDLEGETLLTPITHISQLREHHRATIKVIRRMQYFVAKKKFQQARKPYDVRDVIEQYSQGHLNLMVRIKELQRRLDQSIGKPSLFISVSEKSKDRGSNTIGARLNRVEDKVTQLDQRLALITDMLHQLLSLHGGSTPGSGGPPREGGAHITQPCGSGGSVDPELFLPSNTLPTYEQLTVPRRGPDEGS
CHO parental ctr = activity in parental CHO cells lacking KCNQ2. shares compounds with KCNQ2 block. thallium flux counter-screen; stronger effect = lower value. activity change, % at 10 µM. 1,000 tested, 14% active. AID 493029
KCNQ2 inh confirm = rat KCNQ2 inhibition confirmed by electrophysiology; AID 588531; shares compounds with KCNQ2 block; calls only at 10 µM; 550 tested, 49% active; KCNQ2-expressing cells, automated patch clamp current
Kir21 confirm = confirmation of mouse Kir2.1 potassium channel inhibitors | AID 2032 | shares compounds with KCNQ2 pot | Tl flux remaining, % of negative control (stronger effect = lower value), % at 10 µM | Kir2.1-expressing cells, FluxOR thallium flux fluorescence; stronger effect = lower value | 2,300 tested, 41% active;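 active = Primary-screen hit whose thallium flux fell at least 3 control SD below untreated wells in both duplicates, with normal baseline fluorescence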
HEK293 Tl flux = counter-screen for Kir2.1 inhibitors: effect in parental HEK293 cells; shares compounds with KCNQ2 pot; FluxOR thallium flux fluorescence; 0% = unstimulated blank wells; FluxOR signal as % of negative control (100 = no effect), % at 10 µM; 2,300 tested, 19% active; AID 2105;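 active = dye signal at least 3 control SD above or below untreated wells in both duplicates, raw fluorescence within 3, either direction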;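 note: percent is based on the flux ratio of peak minus minimum fluorescence over baseline F0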
CHO-K1 ctr = counter-screen for KCNQ2 potentiators: effect in parental CHO-K1 cells | activity increase over 3SD of controls, % at 10 µM | FluxOR thallium flux fluorescence; zero = vehicle mean+3SD, 100% = vehicle-minus-blank window | shares compounds with KCNQ2 pot | 1,200 tested, 43% active;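 active = signal rise of at least 3 SD above the untreated control mean, in both duplicate wells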;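 note: counter screen of KCNQ2 potentiator hits so any rise reflects channel-independent effects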
KCNQ1 sel pot = tests whether KCNQ2 potentiators also act on human KCNQ1; shares compounds with KCNQ2 pot; CHO KCNQ1 stable, FluxOR thallium flux fluorescence; beyond 3SD, as % of vehicle-control signal; activation over 3SD threshold, % at 10 µM; 1,200 tested, 28% active; AID 2283;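 active = fluorescence ratio rise of at least 3 SD of vehicle wells above their mean, in both replicate wells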
KCNQ2 pot conf = confirmation of rat KCNQ2 potassium channel potentiators | shares compounds with KCNQ2 pot | CHO-KCNQ2 cells, FluxOR thallium flux fluorescence | potentiation, less the hit threshold, % at 10 µM | 1,200 tested, 68% active;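 active = fluorescence ratio rising 3 SD or more over the vehicle control mean in both replicates, plus primary screen hit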;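 note: peak minus minimum thallium fluorescence divided by baseline after K/Tl stimulus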
Kir21 spec = tests whether KCNQ2 potentiators also affect mouse Kir2.1; shares compounds with KCNQ2 pot; HEK293 Kir2.1, FluxOR thallium flux fluorescence; activity over 3SD threshold, % at 10 µM; 1,200 tested, 2% active; AID 2345;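 active = fluorescence ratio rise of at least 3 SD above the vehicle-control mean, seen in both replicates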
KCNQ2 W236L MoA = KCNQ2 potentiators acting on retigabine-insensitive rat KCNQ2 W236L mutant; shares compounds with KCNQ2 pot; CHO KCNQ2-W236L, automated patch clamp current; current increase over 3SD of negative controls (%), stronger effect = higher value, % at 25 µM; 940 tested, 10% active; AID 2558;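 active = current increase at least 3 SD of the untreated controls above them in both duplicate recordings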
Each line names hits and unclear results; the compound was inactive in the other large screens (follow-up assays come after a bar, where shown). Unless noted, the rule behind the calls is not given here.

N=c1c2c(-c3ccccc3)c(-c3ccccc3)n(Cc3ccco3)c2ncn1CCO	KCNQ2 block -7.04 | KCNQ2 inh conf inactive | KCNQ1 spec inactive | CHO parental ctr inactive | Kir21 confirm 37.0% | HEK293 Tl flux inactive
CCOC(=O)c1c(NC(C)=O)sc2c(OCC(O)CNC(C)(C)C)c(Br)ccc12 (stereo unspecified)	none (no result: KCNQ2 pot) | Kir21 confirm inactive | HEK293 Tl flux inactive
c1ccc(CN2CCN(CCOCCOc3cccc4ccccc34)CC2)cc1	none (no result: KCNQ2 pot) | Kir21 confirm 19% | HEK293 Tl flux inactive
COc1ccccc1NC(=O)CN1CCN(c2ccccc2OC)CC1	none
O=C(/C=C/c1cc(Br)ccc1O)c1ccco1	KCNQ2 block -7.68 | KCNQ2 inh conf -35.5% | KCNQ1 spec -41.0% | CHO parental ctr -29.0% | KCNQ2 inh confirm inactive | Kir21 confirm 73.0% | HEK293 Tl flux inactive
Cc1ccc(NC(=O)CC(O)(C(F)(F)F)C(F)(F)F)cc1	KCNQ2 pot 9.7 | Kir21 confirm inactive | HEK293 Tl flux inactive | CHO-K1 ctr inactive | KCNQ1 sel pot inactive | KCNQ2 pot conf 36 | Kir21 spec inactive | KCNQ2 W236L MoA 3.0%
CN1CCN(CC(=O)N2c3ccccc3C(C)(c3ccccc3)CC2(C)C)CC1 (stereo unspecified)	none (no result: KCNQ2 pot) | Kir21 confirm 58% | HEK293 Tl flux inactive
Cc1ccccc1C(=O)NCC(=O)OCCOc1ccc(C(C)C)c(C)c1	none
CCOc1cc(CNCCN2CCOCC2)ccc1OCc1ccccc1Cl	none (no result: KCNQ2 pot)
O=C(CCS(=O)(=O)c1ccccc1)N1CCN(c2ccc(F)cc2)CC1	none (no result: KCNQ2 pot)
O=C(Nc1cccc(N2C(=O)C=CC2=O)c1)c1cccs1	none (no result: KCNQ2 pot) | Kir21 confirm 72.0% | HEK293 Tl flux inactive
COc1ccc(C(=O)CN2Cc3ccccc3C2=N)cc1	none | Kir21 confirm 24% | HEK293 Tl flux inactive
Cc1ccc(NC(=O)/C=C\C(=O)NCC(=O)O)cc1	none (no result: KCNQ2 pot)
C/C(=C\C(=O)c1ccccc1)Nc1ccc(Cl)c(Br)c1	none
COc1ccc(S(=O)(=O)N2CCCC2CNC(=O)C(=O)NCc2ccccn2)cc1 (stereo unspecified)	none
CCCC(C(=O)N(C)CC(=O)Nc1ccc(N2CCOCC2)cc1)c1ccccc1 (stereo unspecified)	none
CC1CC(C)CN(CCCNC(=O)Cn2cccc2C(=O)c2ccccc2)C1 (stereo unspecified)	none (no result: KCNQ2 pot)
N/C(=N\OC(=O)Nc1ccccc1)c1ncc(C(F)(F)F)cc1Cl	none (no result: KCNQ2 pot)
Cc1cccc(OCC(=O)NC2CCCC2)c1	none
O=C(NC(=S)Nc1nc2ccc(F)cc2s1)c1ccco1	KCNQ2 pot 13.4 | Kir21 confirm inactive | HEK293 Tl flux inactive | CHO-K1 ctr inactive | KCNQ1 sel pot inactive | KCNQ2 pot conf 26.0 | Kir21 spec inactive | KCNQ2 W236L MoA inactive
CCn1c(=O)[nH]c2cc(C(=O)Nc3cc(C)cc(C)c3)ccc2c1=O	none
CC1OC(Oc2c(-c3cc(O)c(O)c(O)c3)oc3cc(O)cc(O)c3c2=O)C(O)C(O)C1O (stereo unspecified)	none (no result: KCNQ2 pot)
NC(=NCCc1c[nH]c2ccccc12)NC(=O)c1ccc(F)cc1	none | Kir21 confirm 34% | HEK293 Tl flux inactive
CCC(C)N(C(=O)CSc1nc2ccc(OC)cc2[nH]1)C1CCS(=O)(=O)C1 (stereo unspecified)	none
CCOc1cc(/C=N/N=C(N)N)ccc1OCc1ccc(Cl)cc1	KCNQ2 block -10 | KCNQ2 inh conf inactive | KCNQ1 spec inactive | CHO parental ctr inactive | Kir21 confirm 62% | HEK293 Tl flux inactive
COc1ccc(OC)c(C(=O)c2c(C)oc3cc([N+](=O)[O-])c(O)c([N+](=O)[O-])c23)c1	none
COc1ccc(S(=O)(=O)Nc2cc3[nH]c(=O)oc3cc2C)cc1	none (no result: KCNQ2 pot)
CCC(C(=O)OC(C)C(=O)Nc1ccc(Cl)cn1)c1ccccc1 (stereo unspecified)	none (no result: KCNQ2 pot) | Kir21 confirm 57.5% | HEK293 Tl flux 68.5%
CC(C)NC(=O)CSc1nnc(-c2ccc3ncccc3c2)n1C	none
CNc1ccccc(-c2ccc3ccccc3n2)c1=O	none (no result: KCNQ2 pot)
Cc1cc(C)cc(N(CC(=O)Nc2ccccc2-c2ccccc2)S(=O)(=O)c2ccccc2)c1	none (no result: KCNQ2 pot)
Cc1cc(SCC(=O)NCC(c2cccs2)N2CCOCC2)c(C)cc1Br (stereo unspecified)	KCNQ2 pot 5.4 | Kir21 confirm inactive | HEK293 Tl flux inactive | CHO-K1 ctr 38 | KCNQ1 sel pot inactive | KCNQ2 pot conf inactive | Kir21 spec inactive | KCNQ2 W236L MoA inactive
COC(=O)C1Cc2c([nH]c3ccccc23)C2(CCN(Cc3ccccc3)CC2)N1 (stereo unspecified)	none (no result: KCNQ2 pot) | Kir21 confirm 67.5% | HEK293 Tl flux inactive
CCC(C)(C)c1ccc(OCCCC[n+]2cccc(C)c2)c(C(C)(C)CC)c1	KCNQ2 block -8.4 | KCNQ2 inh conf inactive | KCNQ1 spec inactive | CHO parental ctr inactive | Kir21 confirm 33% | HEK293 Tl flux inactive
COc1ccc(NC(=O)CN2C(=O)NC(C)(c3ccccc3)C2=O)c(OC)c1 (stereo unspecified)	none
O=C(NCc1ccccc1)c1noc2c1CCCC2	none (no result: KCNQ2 pot)
COc1cccc(Nc2nc(NCC3CCCO3)c3ccccc3n2)c1 (stereo unspecified)	KCNQ2 block -10.1 | KCNQ2 inh conf inactive | KCNQ1 spec inactive | CHO parental ctr inactive | Kir21 confirm 17.5% | HEK293 Tl flux inactive
CCOC(=O)c1c(-c2ccc(C)cc2)csc1NC(=O)C1CCCO1 (stereo unspecified)	none
Cc1cc(S(=O)(=O)N2CCCC2)ccc1OCC(=O)N1CCCCC1	none
COc1ccc2c(c1)CC(N1CCN(C)CC1)c1cc(OC)ccc1S2 (stereo unspecified)	none (no result: KCNQ2 pot)
